The assay deals with Caspase-9 (Homo sapiens) (UniProt P55211). As to the kind of experiment: inhibitors of purified CASP9 protease – biochemical, fluorescence, plate reader, cherry-picked samples, selectivity assay for caspase-6 inhibitor project, dose response (AID 743293).

Entries with a potency or affinity are not part of this list. The source made the active and inactive calls.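 Rule for the calls: active = compounds lowering fluorescence with a fitted half-maximal concentration at or below a set limit tied to top dose; inconclusive = flat curve with 30 to 70% inhibition, or poor fit; inactive = the rest.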

Sequence of Caspase-9 (Homo sapiens) (P55211 whole entry, looked up): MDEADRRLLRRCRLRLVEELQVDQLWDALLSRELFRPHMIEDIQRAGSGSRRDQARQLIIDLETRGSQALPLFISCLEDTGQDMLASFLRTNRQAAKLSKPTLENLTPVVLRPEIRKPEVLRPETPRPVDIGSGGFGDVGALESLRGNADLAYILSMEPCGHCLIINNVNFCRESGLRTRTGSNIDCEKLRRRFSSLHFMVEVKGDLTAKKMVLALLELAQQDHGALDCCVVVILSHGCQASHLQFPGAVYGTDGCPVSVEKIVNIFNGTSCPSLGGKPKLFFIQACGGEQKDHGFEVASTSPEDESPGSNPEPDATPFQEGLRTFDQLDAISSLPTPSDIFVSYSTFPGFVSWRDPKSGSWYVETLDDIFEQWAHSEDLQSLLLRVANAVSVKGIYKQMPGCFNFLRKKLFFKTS

`CC(Cc1ccc(O)cc1)NCC(O)c1ccc(O)c(O)c1` (stereo unspecified): the call was inactive.

The values are drawn from PubChem BioAssay AID743293 (Broad Institute, 2014).
